# Activity calls are given as the source filed them.
# Legend:
# [1] = small molecules captured by biotinylated probe aFSTL3 – biochemical, small-molecule microarray, fluorescence 635/667, stem cell growth factor project, primary screen (AID 1064); details: higher = more signal;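 note: measures binding of the biotinylated anti-FSTL3 antibody to printed compounds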
# [2] = binders from COS7 lysate, DM2A8 probe, primary screen, torsin A project, cell lysate, small-molecule microarray, fluorescence 635/667 (AID 1065); details: higher = more signal, COS7 lysate expressing mutant human TOR1A
# [3] = small molecules captured by biotinylated probe aFGF2 – biochemical, small-molecule microarray, fluorescence 635/667, stem cell growth factor project, primary screen (AID 1067); details: higher = more signal;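 note: measures binding of biotinylated aFGF2 protein to printed compounds on slides; z-score merges feature fluorescence and signal-to-noise across triplicate slides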
# [4] = small molecules captured by biotinylated probe aFGF10 – biochemical, small-molecule microarray, fluorescence 635/667, stem cell growth factor project, primary screen (AID 1071); details: higher = more signal;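 note: score merges 667 nm spot intensity and signal to noise from triplicate slides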
# [5] = molecular target: Neurogenic locus notch homolog protein 2 (Homo sapiens) (UniProt Q04721); experiment: small molecules binding Notch2 protein – biochemical, small-molecule microarray, 635 nm fluorescence, stem cell growth factors, primary screen (AID 1073); details: higher = more signal
# [6] = molecular target: Pro-neuregulin-1, membrane-bound isoform (Homo sapiens) (UniProt Q02297); experiment: small molecules binding neuregulin-1 protein – biochemical, small-molecule microarray, fluorescence 635/667, psychiatric disease protein project, primary screen (AID 1075); details: NRG1 binding, 635 nm fluorescence, higher = more signal;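 note: score combines 667 nm spot fluorescence with signal to noise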
# Chain of Pro-neuregulin-1, membrane-bound isoform (Homo sapiens) (Q02297 whole entry, looked up, the tested form may be a part, canonical isoform): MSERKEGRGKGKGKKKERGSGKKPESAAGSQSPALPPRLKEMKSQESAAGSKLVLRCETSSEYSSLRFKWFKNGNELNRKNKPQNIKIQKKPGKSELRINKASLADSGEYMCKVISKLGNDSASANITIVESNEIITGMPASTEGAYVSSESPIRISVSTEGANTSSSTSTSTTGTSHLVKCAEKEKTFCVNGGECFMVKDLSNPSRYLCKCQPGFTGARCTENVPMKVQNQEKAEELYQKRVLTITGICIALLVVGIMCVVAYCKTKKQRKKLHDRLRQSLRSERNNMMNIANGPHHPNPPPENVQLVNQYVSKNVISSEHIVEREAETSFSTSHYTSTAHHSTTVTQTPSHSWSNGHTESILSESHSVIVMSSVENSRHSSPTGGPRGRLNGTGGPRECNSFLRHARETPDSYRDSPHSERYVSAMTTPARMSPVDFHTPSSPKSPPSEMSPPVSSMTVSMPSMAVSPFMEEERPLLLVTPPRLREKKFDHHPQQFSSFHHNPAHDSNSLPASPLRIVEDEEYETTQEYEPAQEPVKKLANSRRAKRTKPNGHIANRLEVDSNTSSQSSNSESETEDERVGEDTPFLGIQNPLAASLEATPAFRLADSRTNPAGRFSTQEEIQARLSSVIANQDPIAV
# [7] = test system: Neuregulin-1 EGF-like domain; experiment: small molecules binding NRG1 EGF domain – biochemical, small-molecule microarray, 635 nm fluorescence, primary screen (AID 1081); details: higher = more signal;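 note: binding of the protein to compounds printed on small-molecule microarray slides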
# [8] = FRG1 expression reporter modulators in myotubes – cell-based, C2C12 myotubes, firefly/Renilla luciferase, luminescence, FRG1 inhibition for FSHD, primary screen (AID 1084); details: FRG1 promoter luciferase, higher = more signal, called active from +8 up or from −8 down
# [9] = small molecules captured by biotinylated probe aFST – biochemical, small-molecule microarray, fluorescence 635/667, stem cell growth factor project, primary screen (AID 1086); details: higher = more signal;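 note: score merges 667 nm fluorescence with signal-to-noise of each printed compound spot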
# [10] = binders of probe aHhip on microarray, primary screen, stem cell growth factor project, biochemical, small-molecule microarray, fluorescence 635/667 (AID 1087); details: higher = more signal;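 note: score merges spot fluorescence at 667nm with spot signal to noise ratio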
# [11] = test system: PRMT1 (protein arginine N-methyltransferase 1); experiment: small molecules binding arginine methyltransferase PRMT1 – biochemical, small-molecule microarray, 635 nm fluorescence, primary screen (AID 1088); details: higher = more signal;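 note: binding of Prmt1 protein to compounds spotted on small-molecule microarray slides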
# [12] = growth effects on S. cerevisiae YJM789 – YJM789 clinical isolate, OD600, 24 h, basal, primary screen (AID 1089); details: higher = more signal, called active from +8 up or from −8 down;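 note: growth of clinical yeast isolate S. cerevisiae YJM 789 seeded 1000 cells per well; test concentration not given here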
# [13] = S. pombe growth modifiers, basal conditions – strain 972, OD600, 24 h, no modulator, primary screen (AID 1090);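 note: basal condition with compound alone and no growth modifier present; test concentration not given here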; details: S. pombe 972 growth, higher = more signal, called active from +8 up or from −8 down
# [14] = budding yeast growth modifiers under rapamycin – strain BY4716, OD600, 96 h, primary screen (AID 1091); note: test concentration not given here; details: S. cerevisiae BY4716 + rapamycin, higher = more signal, called active from +8 up or from −8 down
# [15] = molecular target: Torsin-1A-interacting protein 2 (Homo sapiens) (UniProt Q8NFQ8); experiment: small molecules binding lysate-expressed LULL1 – cell lysate, human LULL1 lysate, 635/667 nm fluorescence, primary screen (AID 1092); details: small-molecule microarray, hLULL1 lysate binding, 635 nm fluorescence; higher = more signal;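 note: probe is lysate of COS7 cells overexpressing human LULL1; score merges per-feature 667 nm fluorescence with signal-to-noise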
# Chain of Torsin-1A-interacting protein 2 (Homo sapiens) (Q8NFQ8 whole entry, looked up): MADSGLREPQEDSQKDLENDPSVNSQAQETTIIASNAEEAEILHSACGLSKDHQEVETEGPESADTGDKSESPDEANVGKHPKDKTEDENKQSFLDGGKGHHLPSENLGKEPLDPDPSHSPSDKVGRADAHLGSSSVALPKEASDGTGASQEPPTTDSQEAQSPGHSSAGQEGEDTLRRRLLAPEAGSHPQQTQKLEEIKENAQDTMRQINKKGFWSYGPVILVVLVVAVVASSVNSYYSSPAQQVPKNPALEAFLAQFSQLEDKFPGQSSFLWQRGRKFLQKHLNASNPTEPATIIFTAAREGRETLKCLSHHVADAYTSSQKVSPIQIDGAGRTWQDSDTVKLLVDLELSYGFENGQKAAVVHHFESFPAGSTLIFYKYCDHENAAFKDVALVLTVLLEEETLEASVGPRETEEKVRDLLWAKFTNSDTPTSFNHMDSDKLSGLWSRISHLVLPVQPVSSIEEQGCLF
# [16] = optical density change of DRC41 E. coli – strain DRC41, OD650, 24 h, E. coli filamentation project, primary screen (AID 1093);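 note: MC1000 strain lacking acrAB efflux and sulA so SOS filamentation is blocked; test concentration not given here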; details: E. coli DRC41 growth, higher = more signal, called active from +8 up or from −8 down
# [17] = probe aLefty2 binding to arrayed compounds – biochemical, biotinylated probe, 635/667 nm fluorescence, primary screen (AID 1094); details: small-molecule microarray, higher = more signal;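 note: score merges spot fluorescence near 667 nm with spot signal-to-noise ratio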
# [18] = test system: Noggin (protein binding on small-molecule microarray); experiment: small molecules binding Noggin protein – biochemical, 635/667 nm fluorescence, primary screen (AID 1095); details: 635 nm fluorescence, higher = more signal;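 note: score merges 667 nm feature fluorescence with signal to noise over triplicate slides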
# [19] = molecular target: Neurogenic locus notch homolog protein 3 (Homo sapiens) (UniProt Q9UM47); experiment: small molecules binding NOTCH3 protein – biochemical, 635/667 nm fluorescence, primary screen (AID 1096); details: small-molecule microarray, 635 nm fluorescence, higher = more signal
# Chain of Neurogenic locus notch homolog protein 3 (Homo sapiens) (Q9UM47 whole entry, looked up): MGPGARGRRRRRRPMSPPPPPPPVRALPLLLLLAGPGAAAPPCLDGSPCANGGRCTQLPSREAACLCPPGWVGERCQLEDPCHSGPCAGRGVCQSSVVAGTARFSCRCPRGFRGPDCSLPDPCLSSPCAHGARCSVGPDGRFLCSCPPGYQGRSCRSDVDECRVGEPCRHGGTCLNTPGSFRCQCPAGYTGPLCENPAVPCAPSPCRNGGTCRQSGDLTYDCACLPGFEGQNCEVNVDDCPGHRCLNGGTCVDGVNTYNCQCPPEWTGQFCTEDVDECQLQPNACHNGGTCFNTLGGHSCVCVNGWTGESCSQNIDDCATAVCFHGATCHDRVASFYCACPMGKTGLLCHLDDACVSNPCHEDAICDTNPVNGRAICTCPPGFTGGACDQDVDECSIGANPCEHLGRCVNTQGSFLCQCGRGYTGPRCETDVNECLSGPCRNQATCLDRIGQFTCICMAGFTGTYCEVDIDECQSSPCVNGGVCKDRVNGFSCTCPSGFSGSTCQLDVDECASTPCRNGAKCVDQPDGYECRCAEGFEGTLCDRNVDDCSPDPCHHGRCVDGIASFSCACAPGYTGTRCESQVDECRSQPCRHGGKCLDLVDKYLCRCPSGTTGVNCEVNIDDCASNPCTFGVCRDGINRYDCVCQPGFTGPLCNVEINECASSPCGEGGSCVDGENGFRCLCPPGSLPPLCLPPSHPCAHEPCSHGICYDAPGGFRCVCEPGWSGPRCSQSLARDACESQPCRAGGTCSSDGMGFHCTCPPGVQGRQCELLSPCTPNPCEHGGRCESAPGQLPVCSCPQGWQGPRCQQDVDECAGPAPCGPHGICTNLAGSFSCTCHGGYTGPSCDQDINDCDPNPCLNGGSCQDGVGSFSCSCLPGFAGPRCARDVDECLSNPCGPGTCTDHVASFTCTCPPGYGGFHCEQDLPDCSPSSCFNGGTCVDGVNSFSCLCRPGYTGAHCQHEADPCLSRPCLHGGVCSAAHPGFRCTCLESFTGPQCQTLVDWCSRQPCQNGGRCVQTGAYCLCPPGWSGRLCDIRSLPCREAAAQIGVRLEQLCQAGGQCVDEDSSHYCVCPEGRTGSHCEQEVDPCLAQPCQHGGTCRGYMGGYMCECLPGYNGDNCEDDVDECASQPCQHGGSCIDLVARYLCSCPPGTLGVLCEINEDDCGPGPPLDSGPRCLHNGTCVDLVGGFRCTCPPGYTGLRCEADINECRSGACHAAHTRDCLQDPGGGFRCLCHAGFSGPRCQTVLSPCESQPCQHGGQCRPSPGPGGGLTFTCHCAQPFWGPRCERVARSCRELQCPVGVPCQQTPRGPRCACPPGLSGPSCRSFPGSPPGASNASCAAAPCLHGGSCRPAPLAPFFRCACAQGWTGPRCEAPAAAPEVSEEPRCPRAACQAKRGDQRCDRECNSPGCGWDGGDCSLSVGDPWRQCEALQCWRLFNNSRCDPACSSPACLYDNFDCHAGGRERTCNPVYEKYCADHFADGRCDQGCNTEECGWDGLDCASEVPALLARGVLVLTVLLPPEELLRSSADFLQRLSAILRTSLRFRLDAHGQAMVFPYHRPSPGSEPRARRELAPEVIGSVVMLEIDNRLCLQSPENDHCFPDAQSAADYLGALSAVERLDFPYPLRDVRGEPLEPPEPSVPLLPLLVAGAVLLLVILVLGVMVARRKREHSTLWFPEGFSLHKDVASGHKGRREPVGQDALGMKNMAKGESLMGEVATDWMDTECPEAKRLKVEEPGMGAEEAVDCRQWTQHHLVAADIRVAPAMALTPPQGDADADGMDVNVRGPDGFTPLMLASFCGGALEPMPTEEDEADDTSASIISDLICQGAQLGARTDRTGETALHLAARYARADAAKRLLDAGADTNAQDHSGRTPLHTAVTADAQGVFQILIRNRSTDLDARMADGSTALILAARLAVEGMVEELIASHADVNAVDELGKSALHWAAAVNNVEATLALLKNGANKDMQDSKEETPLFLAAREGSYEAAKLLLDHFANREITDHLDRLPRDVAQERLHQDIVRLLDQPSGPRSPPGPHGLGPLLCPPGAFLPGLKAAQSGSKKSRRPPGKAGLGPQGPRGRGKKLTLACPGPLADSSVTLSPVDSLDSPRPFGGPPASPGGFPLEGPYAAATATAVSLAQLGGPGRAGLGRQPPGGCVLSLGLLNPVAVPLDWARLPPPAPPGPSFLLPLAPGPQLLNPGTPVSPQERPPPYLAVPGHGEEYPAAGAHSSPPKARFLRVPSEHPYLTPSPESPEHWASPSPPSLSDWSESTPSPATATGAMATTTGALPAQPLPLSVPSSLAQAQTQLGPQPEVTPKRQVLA
# [20] = probe aEGFR binding to arrayed compounds – biochemical, biotinylated probe, 635/667 nm fluorescence, primary screen (AID 1097); details: small-molecule microarray, higher = more signal;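 note: probe is a biotinylated anti-EGFR antibody binding compounds printed on slides; score combines fluorescence near 667 nm and signal to noise of each spot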
Structure (SMILES),composite z-score [1],composite z-score [2],composite z-score [3],composite z-score [4],composite z-score [5],composite z-score [6],composite z-score [7],z-score [8],composite z-score [9],composite z-score [10],composite z-score [11],z-score [12],z-score [13],z-score [14],composite z-score [15],z-score [16],composite z-score [17],composite z-score [18],composite z-score [19],composite z-score [20]
COc1cc2c(cc1OC)CN(C(=O)[C@@H]1[C@H]3C(=O)O[C@H](c4ccccc4)[C@H](c4ccccc4)N3[C@H](c3ccccc3OCCO)[C@@]13C(=O)Nc1ccc(C#CCNC(N)=O)cc13)CC2,0.309,0.586,0.0564,0.837,0.936,0.852,1.07,0.297 (inactive),0.237,-0.074,1.48,0.443 (inactive),1 (inactive),3.09 (inactive),2.61,0.912 (inactive),0.257,1.09,1.08,-0.0873
CCCC[C@@H]1C[C@H]1[C@@H](NC(=O)c1ccc(-c2ccccc2)cc1)c1ccc(-c2ccccc2)cc1,-0.129,0.0257,0.702,0.711,0.286,0.0352,0.217,-1.11 (inactive),0.0469,0.107,0.407,-0.38 (inactive),-6.62 (inactive),-2.47 (inactive),0.983,-1.08 (inactive),-0.0986,0.677,1,-0.109
O=C1C[C@]2(c3ccc([N+](=O)[O-])cc3)C(=O)N(CC(F)(F)F)c3cc(CO)ccc3[C@H]2N1CC12CC3CC(CC(C3)C1)C2,-0.127,0.0228,-0.101,0.0063,-0.284,-0.0962,0.988,-0.659 (inactive),0.0443,-0.249,1.08,0.116 (inactive),1.21 (inactive),-1.69 (inactive),2.49,-0.577 (inactive),-0.145,0.363,-0.234,-0.0972
COCCOC(=O)N1C(=O)[C@@]2(c3cc(C#CCNC(N)=O)ccc31)[C@H](c1ccc(O)cc1)N1[C@H](c3ccccc3)[C@H](c3ccccc3)OC(=O)[C@H]1[C@@H]2C(=O)Nc1nc2ccccc2s1,0.764,0.172,-0.0736,0.826,1.27,0.787,0.297,-0.0332 (inactive),0.522,-0.0994,0.902,-2.82 (inactive),-1.55 (inactive),-1.12 (inactive),1.01,3.57 (inactive),0.218,1.23,1.04,0.13
COC(=O)C[C@@H]1C[C@H](C)[C@]2(O1)C(=O)N(Cc1ccccc1)c1ccc(NC(C)=O)cc12,-0.589,0.108,-0.144,0.315,0.381,-0.12,0.443,0.74 (inactive),-0.0507,0.0012,-0.509,0.498 (inactive),-1.1 (inactive),0.134 (inactive),0.053,0.827 (inactive),-0.166,0.571,0.107,-0.111
COc1ccc(C#Cc2ccc3c(c2)[C@]2(C(=O)N3)[C@H](c3ccc(O)cc3)N3[C@H](c4ccccc4)[C@H](c4ccccc4)OC(=O)[C@H]3[C@@H]2C(=O)N2CCCCCCC2)cc1,3.42,0.524,0.858,0.488,1.39,1.01,1.25,-0.263 (inactive),3.25,0.0914,1.55,-1.51 (inactive),-0.0733 (inactive),1.15 (inactive),4.08,0.484 (inactive),1.61,1.86,1.07,0.778
O=C1O[C@@H](c2ccccc2)[C@@H](c2ccccc2)N2[C@@H](c3ccccc3OCCO)[C@]3(C(=O)Nc4ccc(C#CC5(O)CCCCCC5)cc43)[C@@H](C(=O)Nc3nc4ccccc4s3)[C@H]12,-0.508,0.984,-0.0113,0.895,1.22,0.678,1.11,-0.0944 (inactive),0.806,1.22,1.56,1.39 (inactive),1.96 (inactive),3.42 (inactive),2.19,0.0499 (inactive),0.01,1.33,1.06,1.01
C=CC[C@]1(C(=O)N2CCOCC2)N=C(c2ccc(OCCCO)cc2)O[C@H]1c1ccccc1,0.744,0.905,0.0445,0.147,0.618,2.1,1.25,0.54 (inactive),0.374,-0.251,0.74,-1.8 (inactive),-2.42 (inactive),-1.67 (inactive),3.56,0.382 (inactive),-0.0212,-0.243,0.175,-0.165
O=C/C=C/c1ccc(Cl)cc1,-0.0244,-0.385,0.0086,0.439,-0.885,-0.476,0.651,-0.678 (inactive),-0.493,-0.282,-1.24,-10.4 (active),-20.1 (active),-2.49 (inactive),-1.2,-0.767 (inactive),-0.134,-0.968,-1.09,-0.113
O=C1O[C@@H](c2ccccc2)[C@@H](c2ccccc2)N2[C@@H](c3ccc(O)cc3)[C@]3(C(=O)Nc4ccc(C#CC5(O)CCCCCC5)cc43)[C@@H](C(=O)N3CCCCCCC3)[C@H]12,2.55,2,0.764,0.876,1.66,2.49,1.27,-0.849 (inactive),2.79,0.67,1.54,1.16 (inactive),0.321 (inactive),2.09 (inactive),4.45,0.26 (inactive),1.42,2.41,1.07,1.24
N[C@@H](Cc1ccccc1)Cn1cc(-c2ccccc2)nn1,0.407,0.556,-0.0613,-0.161,0.0615,0.429,0.198,0.874 (inactive),0.746,-0.186,0.043,-0.814 (inactive),-2.18 (inactive),0.371 (inactive),0.196,-3 (inactive),0.323,-0.0062,-0.0488,-0.0549
Cc1ccc(S[C@]2(C(=O)O)CC(=O)N(C3Cc4ccccc4C3)[C@@H]2c2ccc(CO)cc2I)cc1,1.43,-0.269,-0.0692,0.117,-0.634,0.899,0.78,0.788 (inactive),-0.154,-0.0581,0.46,-1.47 (inactive),-1.01 (inactive),1.6 (inactive),2.32,-0.263 (inactive),0.125,-1.02,-0.891,-0.132
CCC[C@@H]1C=C(C(=O)O)[C@H](c2ccc(C)cc2)N1S(=O)(=O)c1ccc(C)cc1,-0.0973,0.0641,0.0485,0.854,1.35,1.79,1.26,-1.09 (inactive),0.648,0.099,0.844,-0.545 (inactive),0.249 (inactive),-0.34 (inactive),3.68,-0.499 (inactive),0.0943,-0.327,0.62,0.0992
NCCCCCCNC(=O)[C@H]1C[C@H]2C(=O)NCC(=O)N2[C@H]1c1cccc(OCCO)c1,-0.196,0.615,-0.0647,0.477,0.363,0.933,1.13,1.03 (inactive),0.0417,-0.0994,1.58,0.23 (inactive),-1.12 (inactive),-0.442 (inactive),1.59,1.1 (inactive),0.0537,1.5,1.15,-0.034
COc1ccc(C(O)C2C=CC3C(=O)NC(=O)C3N2Nc2ccccn2)cc1OCc1ccccc1 (stereo not given),-0.202,-0.0593,-0.0226,0.177,1.27,1.71,0.666,0.387 (inactive),0.216,3.69,0.301,0.167 (inactive),1.03 (inactive),-0.269 (inactive),3.51,-0.181 (inactive),-0.0865,0.15,-0.192,0.0357
CC(=O)NCCCC[C@@H]1NC(=O)[C@@H]2C[C@H](C(=O)NCCCCCCNC(=O)CS)[C@H](c3ccc(O)cc3)N2C1=O,0.219,0.463,-0.0985,-0.1,-0.498,1.49,1.27,1.5 (inactive),-0.715,-0.0645,1.5,0.372 (inactive),-0.804 (inactive),0.778 (inactive),1.46,-0.581 (inactive),-0.103,0.171,0.0726,-0.142
[N-]=[N+]=NCc1ccccc1C[C@]1(C(=O)NCC(O)CO)N=C(c2ccc(OCCCO)cc2)O[C@H]1c1ccccc1N=[N+]=[N-] (stereo not given in full),1.55,0.459,-0.01,0.77,0.814,1.17,0.731,-0.5 (inactive),0.575,-0.194,-0.384,0.727 (inactive),0.325 (inactive),2.77 (inactive),2.61,1.02 (inactive),0.679,-0.761,-0.25,0.428
COC(=O)[C@@]1(Cc2ccccc2)[C@H]2c3cc(C(=O)N(C)C)n(Cc4cc(C)n(C)n4)c3C[C@H]2CN1C(=O)c1ccccc1,0.512,0.403,-0.221,-0.0117,1.69,1.51,1.27,0.0005 (inactive),1.51,0.628,0.0423,-0.571 (inactive),-0.528 (inactive),-0.649 (inactive),3.96,-0.564 (inactive),0.0382,-0.127,0.809,0.238
COc1ccc(CCNC(=O)[C@@]2(Sc3ccc(C)cc3)CC(=O)N(Cc3ccccc3Cl)[C@@H]2c2ccc(CO)cc2I)cc1,0.91,-0.548,-0.105,0.0404,-1.02,1.2,0.883,-2.03 (inactive),-0.299,0.0695,1.26,-1.62 (inactive),-3.24 (inactive),1.72 (inactive),1.8,0.68 (inactive),0.0349,-0.284,-0.788,-0.185
C=C(COC)C(=O)CC[C@H](OC(C)=O)c1cccc(OCCO)c1,-0.0206,1.66,-0.0767,0.553,-0.844,-0.13,-0.208,0.39 (inactive),-0.392,-0.291,0.591,0.513 (inactive),-1.34 (inactive),-0.0523 (inactive),0.118,0.896 (inactive),-0.158,1.03,-0.902,-0.263

# Reference: PubChem BioAssay
